Assay results reported in PubChem BioAssay (NCATS).
Results filed as inconclusive are left out. Active and inactive are the calls of the source. Calls follow the shape of the dose curve; as a rule, active = well fitted cell-killing curve with a large enough effect; inconclusive = small, poorly fitted or top-dose-only effect; inactive = flat fitted curve, though single readings scatter.

Experiment: Cell Viability - H-4-II-E (AID 543); also: nearly all actives have a fitted effect of over 35% in size
Conditions: H-4-II-E rat hepatoma viability; series mostly up to 92.2 µM; activity change, negative = cytotoxic: at the top concentration
Excerpt: NIH Chemical Genomics Center [NCGC]
NIH Molecular Libraries Screening Centers Network [MLSCN]
National Institutes of Environmental Health Sciences [NIEHS]
National Toxicology Program [NTP]
We have developed a 1536-well cell-based assay for quantitative high throughput screening (qHTS) against a number of cell lines to determine in vitro cytotoxicity of small molecules. This particular assay uses the H-4-II-E cell line which is derived from rat hepatoma.
NCGC Assay Protocol Summary:
The CellTiter-Glo luminescent cell viability assay (Promega) is a homogeneous method to measure the number of viable cells in culture. The end point readout of this assay is based on quantitation of intracellular ATP, an indicator of metabolic activity, using the luciferase reaction. Luciferase catalyzes the oxidation of beetle Luciferin to oxyluciferin and light in the presence of ATP. The luminescent signal is proportional to amount of ATP present.
Using the CellTiter-Glo luminescent cell viability assay, the amount of cellular ATP was measured in the H-4-II-E cell line with complete culture medium following compound treatment for 40 hours. The assay was performed in opaque white Kalypsys 1536-well plates. In the screen, tamoxifen and doxorubicin were used as positive controls. Library compounds were measured for their ability to cause acute toxicity in the cell line, as reflected by a decrease in intracellular ATP levels, in a concentration-dependent manner. […] AC50 values were determined from concentration-response data modeled with the standard Hill equation.
qHTS protocol fo CellTiter Glo H-4-II-E cellular assay
[Step] [Parameter] [Value] [Description]
1. Reagent; 5 uL; 1500 H-4-II-E cells/well
2. Time; 5 hr; 37 °C incubation
4. Controls; 23 nL; Tamoxifen 0.34 uM to 100 uM & Doxorubicin 0.02 nM to 100 uM
5. Time; 40 hr; 37 °C incubation
6. Reagent; 5 uL; CellTiter Glo reagent
7. Time; 20 min; Room Temperature
8. Detection; Luminescence; Viewlux plate reader
Keywords: cell viability, cytotoxicity, H-4-II-E cell line, luminescence, NTPHTS, NTPHTS_NCGC, NIEHS, EPA, DSSTox, MLSMR, MLSCN, NIH Roadmap, qHTS, NCGC
% is scaled to controls: 0 for no effect and ±100 for the full control effect; potency is read from the fitted curve at half-maximal effect.

Structure (SMILES) | activity change, negative = cytotoxic | Potency
CCOP(=S)(OCC)Oc1cc(C)nc(C(C)C)n1 | -7.72% (inactive) | 
CNCC(O)c1ccc(O)cc1 (stereo unspecified) | -7.78% (inactive) | 
N[C@@H](Cc1ccc(N(CCCl)CCCl)cc1)C(=O)O |  | 50.1 µM (active)
c1ccc2c(c1)Nc1ccccc1S2 | -21.3% (inactive) | 
Oc1ccc(Cl)cc1Cc1ccccc1 | -10.9% (inactive) | 
Clc1ccc(COC(Cn2ccnc2)c2ccc(Cl)cc2Cl)cc1 (stereo unspecified) |  | 39.8 µM (active)
Oc1cccc2cccnc12 |  | 39.8 µM (active)
Oc1ccccc1-c1ccccc1 | -4.2% (inactive) | 
OCCOc1ccccc1 | 2.88% (inactive) | 
NCC(O)c1ccc(O)cc1 (stereo unspecified) | -6.01% (inactive) | 
CCCC(C)(COC(N)=O)COC(=O)NC(C)C (stereo unspecified) | -4.07% (inactive) | 
